Experimental data: PubChem BioAssay (NCATS)
Inconclusive results are not listed. A call without a number means that no potency is given here. Activity calls are given as the source filed them. Calls come from the whole dose curve; as a rule, active = well fitted inhibition curve with a large enough effect; inconclusive = small, poorly fitted or top-dose-only effect; inactive = no such curve, though single readings can be large or run the other way.

Target: Retinaldehyde dehydrogenase 3 (Homo sapiens) (UniProt P47895)
Assay: qHTS for Inhibitors of the Aldehyde Dehydrogenase Family (ALDH1A3) Primary screen (AID 2061315)

SMILES	Potency
Cc1ccc(CNc2ncnc3ccc(-c4ccc5c(c4)OCO5)cc23)s1	inactive
CC(=O)Nc1sc2c(c1-c1cc3ccccc3s1)CCNC2	inactive
Nc1ccc(-c2ccnc(NCCCNC(=O)c3c(Cl)cccc3Cl)n2)cc1	inactive
CC(=O)N1CCN(c2cccc(Nc3nn4c(=O)c5ccccc5nc4s3)c2)CC1	inactive
COc1cc(/C=C2/C(=O)Nc3ccccc32)cc(OC)c1O	inactive
CCCCOc1ccc(S(=O)(=O)n2c(C)nc3ccccc32)cc1	inactive
O=c1c(Nc2ccc(Br)c(Br)c2)c(Nc2nnc(-c3ccncc3)s2)c1=O	inactive
CC(C)(C)OC(=O)N1CCN(c2ccc(NCc3cc(-c4ccc(C#N)cc4)co3)cc2)CC1	inactive
Cc1cc(NS(=O)(=O)c2cc3c(cc2N[C@@H](C)CO)NC(=O)CC3)ccc1F	inactive
COc1ccccc1NS(=O)(=O)c1cc(NC(=O)c2ccccc2)ccc1N1CCCC1	inactive
Cc1cc(C)nc(NC(=S)N2CCN(c3cc(C(F)(F)F)nc4ccc(C(F)(F)F)cc34)CC2)c1	inactive
Cc1ccsc1CN(C)c1ncnc2ccc(-c3ccc4c(c3)OCO4)cc12	inactive
COc1cc(C(N)=O)nc(-c2ccccn2)c1O	inactive
O=C(CSc1nnc(-c2cccc([S+](=O)([O-])N3CCCC3)c2)n1-c1ccccc1)Nc1ccc(Br)cc1	inactive
COc1cc(-c2ccc3ncnc(NCc4cccs4)c3c2)cc(OC)c1OC	inactive
O=c1c2ccccc2nc2sc(NCc3ccc([S+](=O)([O-])c4ccccc4)cc3)nn12	inactive
O=C(Cn1nc(-c2ccncc2)ccc1=O)NCCc1ccccc1	inactive
CS(=O)(=O)c1ccc(C(=O)OCC(=O)N2CCN(C3CCCCC3)CC2)cc1[N+](=O)[O-]	inactive
CN1CCN(c2cccc(Nc3nn4c(=O)c5ccc(C(F)(F)F)cc5nc4s3)c2)CC1	inactive
O=C(O)c1cccc(-n2cccc2/C=C2/NC(=O)N(c3cccc(Cl)c3)C2=O)c1	inactive
Cn1ncc2ccc(-c3ccc4ncnc(NCc5cccs5)c4c3)cc21	inactive
CC(C)(C)OC(=O)N1CCN(c2ccc(OCc3ccc(-c4ccc(C#N)cc4)o3)cc2)CC1	inactive
CCOc1cccc(-c2cc(-c3n[nH]c(=S)n3CC)c3ccccc3n2)c1	inactive

SMILES	Potency
c1nc(NCCc2cnc[nH]2)c2ccc(-c3ccc4c(c3)OCO4)cc2n1	inactive
Cc1ccc(CN(C)c2nc(-c3ccccc3C(F)(F)F)nc3ccccc23)cc1	inactive
Cc1ccccc1NC(=O)CN1C(=O)N/C(=C\c2cn(-c3cccc(C(=O)O)c3)cn2)C1=O	inactive
Cc1csc(CNc2ncnc3ccc(-c4ccc(CO)o4)cc23)n1	inactive
O=C(NCc1nnc(C(=O)Nc2ccc(C(F)(F)F)cc2Cl)o1)c1ccccc1	inactive
CNc1oc(-c2cccc3ccccc23)nc1C(=O)Nc1cccc(C#N)c1	inactive
Cn1c2cc([N+](=O)[O-])sc2c2cnn(Cc3ccccc3F)c(=O)c21	inactive
N#Cc1nc(-c2cccc3ccccc23)oc1Nc1ccccc1	inactive
O=S(=O)(Nc1nccs1)c1ccc(NCc2cccc(Br)c2O)cc1	inactive
CCOc1cc2c(cc1OCC)CN(C(=O)c1cc3sccc3n1Cc1ccccc1)CC2	inactive
N#Cc1ccc(-c2ccc(-c3nc4ccccc4c(=O)[nH]3)o2)cc1	inactive
O=C(O)c1ccc(S(=O)(=O)N[C@@H](Cc2ccc(O)cc2)C(=O)O)cc1	inactive
O=C(Nc1ncnc2c1C(c1ccccc1)c1c(ccc3ccccc13)O2)c1ccccc1 (stereo not given)	inactive
Oc1ccc(CNc2ccccn2)c2cccnc12	inactive
CN(C)c1ccc2c(=O)n3nc(Nc4ccc5c(c4)CCC5)sc3nc2c1	inactive
C/C=C/C1=CC2=C(CO1)C(=O)C(C)(OC(=O)c1c(C)cc(O)cc1OC)C(O)C2 (stereo not given)	inactive
Cc1ccc(NS(=O)(=O)c2ccc3c(c2)CCO3)cc1C	inactive
Cc1cccc(CNc2ccnc(-c3ccc4ccccc4c3)n2)c1	inactive
N#Cc1c(-c2ccc(-c3ccccc3)cc2)no[n+]1[O-]	inactive
Cc1ccc(NS(=O)(=O)c2cc3c(cc2-c2ccsc2)NC(=O)CO3)cc1C	inactive
Cc1ccc(NS(=O)(=O)c2cc3c(cc2-c2ccccc2)NC(=O)CO3)cc1C	inactive
O=C(NCc1ccc(Oc2ccccc2)cc1)c1nc(-c2cc(Br)c(O)c(Br)c2)no1	inactive
